# Reference: PubChem BioAssay AID1347070 (National Center for Advancing Translational Sciences (NCATS), 2019)
# About 20 (0.02%) of roughly 94,000 compounds were called active. Inconclusive results (about 1%) are left out. The list is a sample of the results. A number with no mark means an inactive call. The call rests on the fitted dose curve; in most records, active means well fitted activation curve with a large enough effect; inconclusive means small, poorly fitted or top-dose-only effect; inactive means flat fitted curve, though single readings scatter.
# Experiment: qHTS of alpha-syn Inhibitors: NCGC Sytravon Library Screen; further: 0% is about no effect
# Details: S. cerevisiae alpha-synuclein toxicity rescue, BacTiter-Glo growth, 24 h; series mostly up to 46.1 µM; growth rescue (activation): at the top concentration
# From the text: The goal of this project is to identify new chemical probes capable of reversing the toxicity associated with the Parkinson disease-related protein, alpha-synuclein. Compounds will be selected on their ability to restore growth in yeast cells expressing toxic levels of alpha-synuclein. These compounds will provide a complementary approach to deciphering the tangled mechanisms of toxicity and protection that we have uncovered through genome-wide genetic screens and are beginning to uncover in a large-scale proteomics analysis with mass spectroscopy. To this end, a miniaturized assay was developed to be screened against the Molecular Libraries Small Molecule Repository (MLSMR) to discover alpha-synuclein inhibitors. […] The phenotype of interest will be that of an Activator and this screen is run against the NCGC Sytravon Library collection. NIH Chemical Genomics Center [NCGC] NIH Molecular Libraries Probe Centers Network [MLPCN] MLPCN Grant: NS060957 Assay Submitter (PI): Susan Lindquist, Whitehead Institute/MIT
# Dispense 2.5 microL yeast galactose medium per 1536-well plate, pin compound, dispense 2.5 microL alpha-synuclein expressing yeast in galactose medium at OD600=0.02 (pregrown in raffinose medium to mid-log phase) per well, incubate for 24 hr at 30 deg C, and cell growth will be measured using 5 microL of Bactiter/Glo reagent to entire plate and read using Luminescence Protocol in ViewLux.
row,SMILES,growth rescue (activation) [%]
1,O=C(NCCS(=O)(=O)NCc1ccc(Cl)cc1)c1ccccc1,-1.84
2,CC1=C(C(=O)N2CCOCC2)CC(CC(=O)NCc2ccco2)C(=O)N1Cc1ccc(F)cc1 (stereo not given),-7.62
3,Cc1ccc(C)n1NC(=O)c1ccc([N+](=O)[O-])cc1,-1.43
4,COc1ccc(-c2cc(=O)oc3cc(OC(C)C(=O)NCC4CCC(C(=O)O)CC4)ccc23)cc1 (stereo not given),-0.947
5,CCOc1ccc(C(=O)CCC(=O)NC2=NCCS2)cc1,-17.3
6,O=C1N/C(=C/c2cccs2)C(=O)N1Cc1ccc(F)cc1,-2.61
7,C/C(COc1ccccc1)=N\NC(=O)c1nnn(-c2nonc2N)c1-c1ccc(C)cc1,-12.9
8,CCCCn1c(N)c(N(CC(C)C)C(=O)c2cccc(S(=O)(=O)N3CCN(C(C)=O)CC3)c2)c(=O)[nH]c1=O,-0.923
9,O=C(c1ccc(C(F)(F)F)cc1)C1CCCN(C(=O)c2csnn2)C1 (stereo not given),0.0205
10,COc1ccc(/C=C/CN2CCN(Cc3ccc(C)cc3)C(CCO)C2)cc1 (stereo not given),-4.89
11,CCOc1ccc(S(=O)(=O)N2CCCC(C(=O)N3CCC(C(N)=O)CC3)C2)cc1Cl (stereo not given),-12.6
12,NS(=O)(=O)c1ccc(NC(=S)NNC(=O)c2cccs2)cc1,0.938
13,O=C(COc1ccccc1O)NC1CCCC1,5.21
14,CC1=C(C(=O)N2CCOCC2)CC(CC(=O)NCCN2CCOCC2)C(=O)N1CCC1=CCCCC1 (stereo not given),2.47
15,COc1ccccc1C(=O)NC(=O)COC(=O)c1ccco1,4.89
16,O=C(Nc1ccccc1)C1CC(=O)n2c(nc3ccccc32)N1 (stereo not given),-12.2
17,Cc1ccc(C=O)c([B-](F)(F)F)c1,-10.2
18,O=C(CNc1ccccc1N1CCCC1=O)Nc1cc(Cl)ccc1-n1cncn1,1.15
19,O=C(/C=C/Nc1ccc(S(=O)(=O)Nc2cnc3ccccc3n2)cc1)c1cccnc1,-7.11
20,CCOC(=O)c1cc(-c2sc(NC(=O)c3ccccc3)nc2C)n(CCO)n1,0.447
21,COc1ccc2oc(C(=O)N(CC(C)C)C3CCS(=O)(=O)C3)c(C)c2c1 (stereo not given),-1.27
22,CN(CCN1CCOCC1)Cc1nc(-c2ccc3c(c2)OCO3)no1,0.432
23,COCOCCn1cc(CN2CCS(=O)(=O)N(Cc3ccc(-c4ccccc4)cc3)C(CC(C)C)C2=O)nn1 (stereo not given),-6.88
24,CCc1nnc(NC(=O)c2ccco2)s1,-11.6
25,Cn1ccc(=NC=C(C#N)C#N)c2ccccc21,2.17

row,SMILES,growth rescue (activation) [%]
1,COc1cc(NS(=O)(=O)c2ccc(NC(=S)NC(=O)c3ccccc3)cc2)nc(OC)n1,13.9
2,O=C(OCc1nnc(-c2ccccc2)o1)c1cc(=O)[nH]c2ccccc12,4.04
3,O=C1[C@H]2[C@@H](c3ccc(C(F)(F)F)cc3)N[C@]3(CCCN(Cc4ccc(Cl)cc4)C3=O)[C@H]2C(=O)N1Cc1ccccc1,20.9
4,Cn1cnnc1SCC(=O)NNC(=O)COc1ccc(Br)cc1,5.71
5,Cc1ccc(N(C(=O)Cc2cccs2)C(C(=O)NCC2CCCO2)c2ccncc2)cc1 (stereo not given),4.36
6,COc1ccccc1NC(=O)CCSc1nnc(-c2ccc(O)cc2)o1,4.49
7,O=C(OCc1cn([C@H]2C[C@H](c3ccccc3)N(C(=O)c3cccs3)C[C@@H]2O)nn1)c1ccccc1,4.38
8,COc1ccc(NC(=O)CN(C)C(=O)c2cc(C)oc2C)cc1,-11.2
9,Cc1noc(C)c1COc1ccccc1C(=O)N(C)CC(=O)Nc1cccc(F)c1,-6.68
10,COc1ccc(N(C(=O)c2snc(C(N)=O)c2N)C(C(=O)NC2CCCC2)c2ccc(C)o2)c(OC)c1 (stereo not given),-6.84
11,NS(=O)(=O)c1ccc(NC(=S)NC(=O)c2cccnc2)cc1,4.97
12,C=C(C)COc1ccc(-c2nc(N)ncc2-c2ccccc2OC)c(O)c1,1.32
13,Cc1cccc(OCC(=O)NCCCNC(=O)c2ccccn2)c1,-2.97
14,O=C(NC1CCCC1)C1CC(=O)N(c2ccc(F)cc2)C1 (stereo not given),5.38
15,CO/N=C/c1cn(-c2ccc(Cl)cc2)nn1,-2.78
16,CC(OC(=O)c1ccc(NC(=O)CC#N)cc1)C(=O)Nc1ccc(S(=O)(=O)N2CCCC2)cc1 (stereo not given),-3.04
17,Cc1cccc(C)c1NC(=O)CS(=O)CC(=O)N1CCN(c2ccccc2)CC1 (stereo not given),0.0275
18,CCOc1ccc(NS(=O)(=O)c2ccc(C(=O)NCC(c3ccccc3OC)N3CCCC3)cc2)cc1 (stereo not given),-0.106
19,O=[N+]([O-])c1ccc(C(S(=O)(=O)Cc2ccccc2)S(=O)(=O)Cc2ccccc2)cc1,6.13
20,O=C(NCc1ccc(Cl)cc1)C(=O)NCC1CCCN1S(=O)(=O)c1cccs1 (stereo not given),3.28
21,O=C(CNC(=O)N1CC(=O)Nc2ccccc21)Nc1ccc(Br)cc1F,-8.77
22,O=C(c1ccc(N2CCCC2=O)cc1)N1CCN(c2ccc(C(F)(F)F)cc2[N+](=O)[O-])CC1,-12.1
23,Cc1ccc(CN2CC(C(=O)N3CCN(S(=O)(=O)c4ccccc4)CC3)CC2=O)cc1 (stereo not given),-46.5
24,CCN(C(=O)C1CCCN(c2nc(-c3ccc(OC)cc3)no2)C1)c1ccc(OC)cc1 (stereo not given),-9.06
25,CN(C)c1ccc(C2Nc3ccccc3C(=O)N2NS(=O)(=O)c2ccccc2)cc1 (stereo not given),-4.67
